From article PMC4336329 (PLoS ONE, 2015)
Out of some 310,000 compounds screened, about 14,000 (4.5%) showed an effect of 50% or more. Effects have a minus sign here. The sample holds strong results, similar compounds and a random draw of the others, so the mix is not that of the screen.

biological target: human ether-à-go-go-related gene (hERG) potassium channel (human, UniProt Q12809); test: primary screen, population patch clamp on CHO cells stably expressing hERG; higher = less effect of the substance
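Further: peak tail current of the secondary pulse compared with the same well before compound.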

human ether-à-go-go-related gene (hERG) potassium channel, sequence (Q12809 whole entry, looked up): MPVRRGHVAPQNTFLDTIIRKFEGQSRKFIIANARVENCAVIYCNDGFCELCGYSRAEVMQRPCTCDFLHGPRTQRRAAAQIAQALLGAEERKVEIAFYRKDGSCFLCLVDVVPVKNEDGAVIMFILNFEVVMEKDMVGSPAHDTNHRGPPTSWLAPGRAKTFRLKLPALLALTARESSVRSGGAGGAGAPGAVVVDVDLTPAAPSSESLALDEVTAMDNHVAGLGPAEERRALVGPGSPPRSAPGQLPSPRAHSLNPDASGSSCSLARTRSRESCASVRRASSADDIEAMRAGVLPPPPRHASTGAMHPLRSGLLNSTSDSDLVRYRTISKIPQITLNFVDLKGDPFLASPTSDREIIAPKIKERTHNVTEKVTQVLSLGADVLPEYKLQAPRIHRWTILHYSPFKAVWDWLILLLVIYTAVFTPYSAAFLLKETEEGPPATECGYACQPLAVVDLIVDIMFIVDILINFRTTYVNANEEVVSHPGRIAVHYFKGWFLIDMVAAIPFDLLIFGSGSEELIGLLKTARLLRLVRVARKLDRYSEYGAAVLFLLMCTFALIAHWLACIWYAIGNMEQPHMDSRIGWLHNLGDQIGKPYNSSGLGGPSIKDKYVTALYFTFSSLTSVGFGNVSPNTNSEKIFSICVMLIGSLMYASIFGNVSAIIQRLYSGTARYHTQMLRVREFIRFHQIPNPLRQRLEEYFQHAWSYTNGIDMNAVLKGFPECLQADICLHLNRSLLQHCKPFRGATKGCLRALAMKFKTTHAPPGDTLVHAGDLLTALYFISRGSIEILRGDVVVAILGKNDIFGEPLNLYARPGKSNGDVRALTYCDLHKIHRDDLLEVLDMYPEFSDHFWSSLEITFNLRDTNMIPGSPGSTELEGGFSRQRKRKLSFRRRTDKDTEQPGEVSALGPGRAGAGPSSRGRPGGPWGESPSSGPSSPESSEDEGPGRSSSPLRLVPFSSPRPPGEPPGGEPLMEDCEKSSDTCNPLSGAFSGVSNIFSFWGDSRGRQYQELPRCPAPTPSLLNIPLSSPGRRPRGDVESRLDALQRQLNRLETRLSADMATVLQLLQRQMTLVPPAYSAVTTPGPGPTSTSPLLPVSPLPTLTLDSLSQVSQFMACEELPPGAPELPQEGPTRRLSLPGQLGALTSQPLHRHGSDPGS

Compound	hERG current change (%, negative = inhibition) at 10uM
Cc1ccc(C(=O)NCCNc2ccc(Cl)cc2[N+](=O)[O-])o1	-60%
Cc1cc(Oc2nnnn2-c2ccccc2)ccc1Cl	-15.3%
CCN(CC)CCn1c(=S)[nH]c2ccc(Cl)cc2c1=O	-60.8%
Cc1ccc(C)c(SCC(=O)N(C)CC(=O)Nc2ccc(N3CCOCC3)cc2)c1	-5.12%
CCN(CC)CCNC(=O)c1cn(-c2ccccc2)nc1-c1cccs1.Cl	-69%
CCCc1oc(C(=O)O)cc1CN1CCOCC1.Cl	8.54%
CN(CCC(=O)Nc1cc(S(=O)(=O)N(C)C)ccc1Cl)CC(=O)Nc1ccc(F)cc1	-50.1%
Cc1nc2ccccc2c(=O)n1NC(=O)c1cccc(Cl)c1	13%
COc1ccc(S(=O)(=O)NCc2ccncc2)cc1NC(=O)c1ccccc1C	-36.6%
Cc1ccc(Cn2nnc3c(=O)[nH]c(C4CCN(S(=O)(=O)c5ccccc5F)CC4)nc32)cc1	-19%
N#CCC(=O)N/N=C/c1ccc(OCc2ccccc2)cc1	11.3%
Cc1cccc(S(=O)(=O)C(C#N)c2nc3ccccc3nc2N2CCCC2)c1 (stereo not drawn)	-18.4%
O=C(Nc1ccccc1)NC1CCN(CCCN2C(=O)c3ccccc3C2=O)CC1	-61.4%
Cc1cc(N2CCN(C)CC2)nc2ccc(NC(=S)N3CCCCCC3)cc12	-67.2%
CC(=O)NCC(=O)N1CCCC(C(=O)c2ccc3c4c(cccc24)CC3)C1 (stereo not drawn)	8.94%
COc1ccccc1C(CNC(=O)CSc1ccc2ccccc2c1)N(C)C (stereo not drawn)	-34.9%
COc1cccc(NC(=S)NNC(=O)CCn2cc([N+](=O)[O-])cn2)c1	-2.61%
CCc1ccc2[nH]c(=O)c(CN(CCCO)C(=O)NCc3ccccc3)cc2c1	-13%
CCNC(=S)Nc1ccc(Cl)cc1Cl	-14%
O=C(NC1CCCCC1)C(c1ccccc1F)N(Cc1ccco1)C(=O)c1ccccn1 (stereo not drawn)	-4.03%
Cc1ccc2nc(N3CCN(C=O)CC3)nc(-c3ccccc3)c2c1	-56%
Cc1ccc(NC(=O)Cc2noc3ccccc23)c(C)c1	11.2%

Compound	hERG current change (%, negative = inhibition) at 10uM
O=C(O)C(=O)O.O=C(c1ccco1)N1CCN(Cc2cccc([N+](=O)[O-])c2)CC1	-20.3%
Cc1cccc(-n2nc3c([n+]2[O-])CCc2nonc2-3)c1C	11.4%
Cc1nc2ncnn2c(N2CCCC(C(=O)Nc3ccc4c(c3)CCC4)C2)c1C (stereo not drawn)	-53%
CC(C(=O)OCC(=O)c1ccc(F)cc1)N1C(=O)C2C3C=CC(C3)C2C1=O (stereo not drawn)	-15.4%
CCc1nnc(NC(=O)CCN2C(=O)c3ccccc3S2(=O)=O)s1	17.3%
Cc1ccc(S(=O)(=O)Cn2nnnc2CN2CCN(Cc3ccc4c(c3)OCO4)CC2)cc1	-28.7%
Cc1cc(C)c2c(=O)[nH]n(C3CCCCCC3)c2n1	23.5%
CCCCC(=O)Nc1nc(C)c(-c2csc(Nc3cc(OC)ccc3OC)n2)s1	5.95%
C=CCOc1ccccc1C1C2=C(CC(C)(C)CC2=O)Nc2c1c(=O)n(C)c(=O)n2C (stereo not drawn)	-3.8%
Cc1nc2ccccn2c1-c1csc(NCc2ccco2)n1	-74.6%
Clc1ccc(C(c2ccc(Cl)cc2)n2cc[n+](CC(OCc3ccc(Cl)cc3Cl)c3ccc(Cl)cc3Cl)c2)cc1.[Cl-] (stereo not drawn)	-62.8%
COc1cc(OC)cc(C(=O)OCC(=O)NCc2ccc3c(c2)OCO3)c1	12.9%
COc1cccc(CN2CCC(n3nccc3NC(=O)CCOc3ccccc3)CC2)c1	-62%
CCC(C)(C)n1nnnc1C(C(C)C)N1CCC(C(N)=O)CC1 (stereo not drawn)	10.4%
COc1cc(S(=O)(=O)N(Cc2cccnc2)Cc2cccc(OC)c2OC)ccc1-n1cnnn1	-46.5%
COc1ccc(CN2CCN(C3CCC3)CC2CCO)cc1C (stereo not drawn)	8.14%
COc1cccc(/C=N/NC(=O)c2nc(-c3ccccc3)cc(-c3ccccc3)n2)c1O	-9.46%
CN(C(=O)c1ccc(OC2CCN(CCc3ccccc3)CC2)cc1)C1CCCCC1	-63.5%
Cn1cc(S(=O)(=O)N2CCOCC2)cc1C(=O)Nc1cccc(Cl)c1	-10.4%
Cc1ccc(C(=O)N/C(=C/c2cccs2)C(=O)NCC2CCCO2)cc1 (stereo not drawn)	-9.01%
c1ccc(CCNc2nc(-c3ccncc3)nc3ccccc23)cc1	3.71%
O=C(COC(=O)c1ccccc1F)Nc1cc(S(=O)(=O)N2CCOCC2)ccc1N1CCCC1	-13.5%

Compound	hERG current change (%, negative = inhibition) at 10uM
Cc1nc2ncnn2c(C)c1CCC(=O)N1CCCCC1	-2.79%
O=C(Cc1ccccc1)NCC(=O)Nc1ccccc1Br	16.8%
CCOC(=O)c1nn(-c2ccccc2)c(=O)cc1SC(C)C	-19.1%
Cc1nc2ccccc2c(=O)n1-c1ccc(Cl)cc1[N+](=O)[O-]	10.1%
O=C(NCC1CCCO1)c1ccc(Cl)c(S(=O)(=O)Nc2ccccc2)c1 (stereo not drawn)	2.86%
CCN(CC)c1ccc(CN2CCC(C(=O)NCc3ccc(C)cc3)CC2)cc1.O=C(O)C(=O)O	-65.3%
CCCn1c(=N)n(CC(O)c2ccc(C)cc2)c2ccccc21.Cl (stereo not drawn)	-65.6%
C=CCn1c(SCC(=O)Nc2ccc3c(c2)OCO3)nnc1-c1ccccc1	-34.7%
CC(=O)c1ccc(NC(=O)C2=CC(c3cccs3)=NS(=O)(=O)N2C)cc1	-0.218%
Cc1ccc(-n2[nH]c(C)c(/C=N/Nc3ccc([N+](=O)[O-])cc3[N+](=O)[O-])c2=O)cc1	23.9%
Cc1ccc(NC(=O)C2(N3CCC3=O)CCCCC2)cc1	6.92%
O=C(CN1C(=O)C2C3c4ccccc4C(c4ccccc43)C2C1=O)Nc1cccc(C(=O)O)c1 (stereo not drawn)	-10.3%
CCOC(=O)c1cnn(-c2ccccc2)c1NC(=O)CN1CCOCC1	16.1%
COc1cc2ccccc2cc1C(=O)N(CCN(C)C)c1nc2ccc(C)cc2s1.Cl	-11.2%
O=C(CCCOc1ccc(Cl)cc1Cl)N1CCc2ccccc2C1	12%
Cc1ccc(-n2c(C)nnc2SCC(=O)N2CCOCC2)cc1	21.9%
COc1ccc(S(=O)(=O)N2CCN(CC(=O)Nc3ccccc3Cl)CC2)cc1	-1.6%
CNC(=O)[C@@]1(Cc2ccccc2)C=C[C@@H](C)N1C(C)=O	5.07%
O=C(NCc1ccccc1)c1onc(CSc2ccc(F)cc2)c1C(=O)NCc1ccccc1	1.49%
O=C(OCC(=O)N1CCN(C(=O)c2ccco2)CC1)c1cc(-c2ccc(F)cc2)nc2ccccc12	-59.4%
O=C(NC1CCN(C(=S)NCc2ccco2)CC1)c1ccc(F)cc1	-51.6%
CC(C)Nc1cc(C(C)(C)C)nc2c(-c3ccccc3)cnn12	8.72%

Compound	hERG current change (%, negative = inhibition) at 10uM
CCN(Cc1ccccc1)C(=O)COC(=O)c1cc(S(=O)(=O)Nc2c(C)n(C)n(-c3ccccc3)c2=O)ccc1C	-74.9%
O=C1NC(=O)/C(=C\c2cn(CC(=O)N3CCOCC3)c3ccccc23)S1	11.7%
COc1ccc(CCC(=O)N(c2nnc(-c3cccnc3)s2)C(C)C)cc1.Cl	-49.6%
COc1ccc(-n2ncc3c2CC(C)(C)CC3NC(=O)c2cnc(C)cn2)cc1 (stereo not drawn)	-4.41%
COc1ccc(OCC(=O)N2CCN(CC3CC4C=CC3C4)CC2)cc1 (stereo not drawn)	-26.6%
O=C(Nc1cc(S(=O)(=O)N2CCOCC2)ccc1N1CCOCC1)c1cnccn1	-42.7%
O=C(O)c1ccc(NS(=O)(=O)c2ccc(Cl)cc2)cc1	0.513%
COc1ccc(CNC(=S)NCc2ccc(OC(C)C)cc2)cc1	-3.86%
Cc1ccc(N2CC(C(=O)N3CCC4(CC3)CC(=O)c3ccccc3O4)CC2=O)cc1C (stereo not drawn)	-71.3%
O=C(CSc1ccccc1)N1CCN(c2ccc(F)cc2)CC1	10.8%
COc1ccc(OCC(=O)N2CCC(Cc3ccccc3)CC2)cc1	-36%
COCc1ccc(C(=O)NC2CC(C)(C)Cc3c2cnn3-c2ccc(C)cc2)o1 (stereo not drawn)	-39.3%
CCN(CC)S(=O)(=O)c1ccc(N2CCOCC2)c(NC(=O)COc2ccccc2C#N)c1	-3.3%
Cc1ccc(N2CC(C(=O)NC3CC3)CC2=O)cc1Cl (stereo not drawn)	10%
CN(CCCN1CCOCC1)C(=O)c1cc(COc2c(F)cccc2F)on1	2.44%
CCOCCCNC(=S)Nc1cc(C)cc(C)c1	11%
Cc1cc(=O)[nH]c(SCC(=O)Nc2nc(-c3ccccc3)c(-c3ccccc3)o2)n1	3.76%
COc1ccc(CCn2c(=N)c(C(=O)NCC3CCCO3)cc3c(=O)n4cccc(C)c4nc32)cc1 (stereo not drawn)	-79.7%
O=C(/C=C/c1cn(-c2ccccc2)nc1-c1cccnc1)N1CCCCC1	-49.7%
O=C(CCn1nnc2ccccc21)Nc1nnc(-c2ccccc2F)s1	3.13%
CCOC(=O)N1CCN(C(=O)C2CC(=O)N(c3ccccc3)C2)CC1 (stereo not drawn)	5.31%
